# Assay results published in PubChem BioAssay AID463219 (Sanford-Burnham Center for Chemical Genomics, 2010).
# The other results are listed elsewhere or left out. A number with no mark means an inactive call. Calls of active or inactive are those of the source.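 How the source made its calls: active means cytotoxicity above 50% in each of four replicates; inactive means the rest.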
# Assay: AML12 hepatocyte cytotoxicity, confirmation, cytotoxicity control for hepatic lipid droplet formation project, cell-based, single concentration (AID 463219);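 further: compound exposure lasted overnight at 37 °C before the ATP read; 0% = DMSO-treated cells and 100% = wells with no cells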
# Details: AML12 mouse hepatocyte viability, ATP luminescence; at 50 µM; active compounds read high; cells loaded with 100 µM oleic acid
row,Compound,cytotoxicity
1,CCCN(CCC)c1ccc(C(O)c2nnc(-c3ccccc3)o2)cc1 (stereo not drawn),6.65%
2,Cc1ccc(N2C(=O)C(NC(=O)c3c(F)cccc3F)(C(F)(F)F)C3=C2CC(C)(C)CC3=O)cc1 (stereo not drawn),13.2%
3,CCCc1ccc(-c2csc(NC(=O)Cc3cccs3)n2)cc1,14%
4,Cn1c(=O)[nH]c(=O)c2c1nc(N1CCN(C(c3ccccc3)c3ccccc3)CC1)n2CCO,77.5% (active)
5,COc1ccc(Cl)cc1NC(=O)CN(C)C(=O)CCCc1c[nH]c2ccccc12,22.5%
6,COc1ccc(C(C(=O)NC(C)(C)C)N(Cc2ccc(F)cc2)C(=O)CCC(=O)Nc2cc(C)on2)cc1 (stereo not drawn),10.5%
7,CCOc1ccc(CCNC(=O)CCc2nnc3ccc(N4CCCC4)nn23)cc1OCC,2.1%
8,COc1cccc(/C=C(/CC(=O)Nc2ccc(N3CCOCC3)cc2)c2nc3ccccc3s2)c1,9.53%
9,Cc1cc(C(=O)NC2CCCc3c2cnn3-c2cccc(C)c2C)c(C)o1 (stereo not drawn),14.5%
10,CCOc1ccc(CCNC(=O)Nc2ccccc2)cc1OCC,12.3%
11,O=C1Nc2ccc(Br)cc2/C1=N/N=C/C1=C(N2CCOCC2)C(=C\c2ccccc2)/CC1,-0.325%
12,COc1ccc(/C=C(\NC(=O)c2ccc(OCC(C)C)cc2)C(=O)OCc2ccco2)cc1,7.73%
13,Cc1cc(NC(=O)CSc2nc(C(C)C)nc3sc4c(c23)CCC(C)C4)no1 (stereo not drawn),10.1%
